Values without a mark were called inactive. The source made the active and inactive calls. The call rests on the fitted dose curve; in most records, active means well fitted activation curve with a large enough effect; inconclusive means small, poorly fitted or top-dose-only effect; inactive means no such curve, though single readings can be large or run the other way.
biological target: Cytochrome P450 3A4 (Homo sapiens) (UniProt P08684); assay: qHTS Assay for Activators of Cytochrome P450 3A4 (AID 885); settings: recombinant CYP3A4, Luciferin-PPXE luminescence, 60 min; series mostly up to 11.4 µM; activity change, positive = activation: at the top concentration; further: nearly all actives have a fitted effect of over 65% in size
Sequence (P08684 whole entry, looked up): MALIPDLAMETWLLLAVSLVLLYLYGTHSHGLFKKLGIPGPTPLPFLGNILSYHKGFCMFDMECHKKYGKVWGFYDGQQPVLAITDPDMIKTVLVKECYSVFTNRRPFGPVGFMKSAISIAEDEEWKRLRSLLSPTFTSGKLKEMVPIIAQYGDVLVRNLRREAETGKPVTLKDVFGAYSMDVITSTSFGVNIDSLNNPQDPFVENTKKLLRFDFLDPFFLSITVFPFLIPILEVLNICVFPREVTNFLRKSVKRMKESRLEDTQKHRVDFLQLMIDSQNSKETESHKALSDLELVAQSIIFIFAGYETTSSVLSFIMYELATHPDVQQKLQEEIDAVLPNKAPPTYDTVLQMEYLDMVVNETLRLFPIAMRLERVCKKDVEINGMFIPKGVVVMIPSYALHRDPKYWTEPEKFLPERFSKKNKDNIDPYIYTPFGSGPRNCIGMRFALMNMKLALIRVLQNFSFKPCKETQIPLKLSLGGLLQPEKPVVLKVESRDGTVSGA
Experimental: NIH Molecular Libraries Screening Centers Network [MLSCN]
NIH Chemical Genomics Center [NCGC]
The P450 gene superfamily is involved in the metabolism and clearance of xenobiotics. This assay used human CYP3A4 to measure the dealkylation of luciferin-6' phenylpiperazinylyl (Luciferin-PPXE; […]) to luciferin. The luciferin is then measured by luminescence after the addition of a luciferase detection reagent. Luciferin-PPXE concentration in the assay was equal to its KM for CYP3A4. Inhibitors and some substrates limit the production of luciferin, and decrease measured luminescence; activators increase the production of luciferin and luminescence.
NCGC Assay Protocol Summary:
Two uL of enzyme and substrate mix (final concentrations: 20nM CYP3A4, 25uM Luciferin-PPXE, 200mM KPO4) were dispensed into a white, solid bottom 1536-well microtiter plate. 23nL of compound was transferred by a pin tool. The plate was incubated at RT for 10 min. Two uL of an NADPH regeneration solution (Promega supplied reagent) was dispensed and the reaction was allowed to continue for 60 min at RT. Then the reaction was stopped by reconstituted luciferin detection buffer. After another 20 min of incubation the plate was read on the ViewLux (Perkin Elmer) at 60 sec exposure and 2x2 binning. This protocol was carried out with Promega-Glo reagents and further information can be found at http://www.promega.com/tbs/tb325/tb325.pdf. Data were normalized to the to AC100 inhibition (57 uM ketoconazole).
Keywords: P450, CYP2D6, Luciferase, MLSMR, MLSCN, NIH Roadmap, qHTS, NCGC
Potency means the concentration at half of the fitted maximal effect.

| SMILES | activity change, positive = activation | Potency |
| --- | --- | --- |
| N[C@@H](CC1=CS(=O)(=O)c2ccc(Cl)cc21)C(=O)O | -32.9% | – |
| C=CC(=O)OCCCCCCOC(=O)C=C | -34.6% [at 57.1 µM] | – |
| O=C(c1cc(C(F)(F)F)cc(C(F)(F)F)c1)N1CCC[C@@]2(CCN(Cc3ccccc3)C2)C1 | -97.6% [at 57.1 µM] | – |
| Oc1ccc(Cc2cc(Cl)cc(Cl)c2O)cc1Cl | -32% | – |
| Cc1[nH]c(N)nc(=S)c1CCCNc1ccccc1 | -39.2% | – |
| CN1CCC(n2[nH]c(-c3ccccc3)c(Cc3ccccc3)c2=O)CC1 | -73.6% | – |
| CC(=O)Nc1ccc2c(c1)C(=Nc1ccc(C(=O)O)cc1)c1ccccc1-2 | -40.1% | – |
| Cc1ccc(C(=N)c2ccccc2Cc2cccc3ccccc23)c2ccccc12 | -75.9% | – |
| O=c1oc2cc(N=Cc3ccc4c(c3)OCO4)ccc2c2ccccc12 | -101% | – |
| S=C(S)NCCCn1ccnc1 | -75.7% | – |
| Cc1ccc(-c2nnc(-c3ccc4ccccc4c3)o2)cc1 | -43.9% | – |
| Nc1nc(SCc2ccc([N+](=O)[O-])cc2)c2ncn([C@@H]3O[C@@H](CO)[C@@H](O)[C@H]3O)c2n1 | -34.5% [at 57.1 µM] | – |
| N#CC(C#N)=NNc1ccc2cn[nH]c2c1 | -30% | – |
| Nc1c(S(=O)(=O)O)cc(Nc2cccc(S(N)(=O)=O)c2)c2c1C(=O)c1ccccc1C2=O | -36.4% | – |
| O=c1cnc2cnc(N3CCNCC3)nc2n1CCc1ccccc1 | -37.6% [at 57.1 µM] | – |
| Nc1nc(SC/C=C\c2ccccc2)c2[nH]cnc2n1 | -82% | – |
| Cc1nnc(SCC2=C(C(=O)O)N3C(=O)[C@@H](NC(=O)Cn4cnnn4)[C@@H]3SC2)s1 | -45.1% [at 57.1 µM] | – |
| N#CCCSC(=S)[C@H]1CCCC1=N | -42% | – |
| COc1c(O)ccc2c1CN1CCc3cc4c(cc3[C@@H]1C2)OCO4 | -40.3% | – |
| Cc1cc(O)c(C(C)C)cc1C1(c2cc(C(C)C)c(O)cc2C)OC(=O)c2ccccc21 | -72.8% | – |

| SMILES | activity change, positive = activation | Potency |
| --- | --- | --- |
| c1ccc2cc(NCNc3ccc4ccccc4c3)ccc2c1 | -38.8% | – |
| Cc1ccc2c(c1)N[C@H](c1ccc(C(=O)O)cc1)c1cccn1-2 | -66.3% | – |
| COCCn1c(=O)c(-c2cc(F)cc(F)c2)nc2cnc(OC)nc21 | -67.8% [at 57.1 µM] | – |
| CC(=O)OCC(=O)[C@]12OC(C)(C)O[C@@H]1C[C@H]1[C@H]3CC=C4C[C@@H](O)CC[C@]4(C)[C@H]3CC[C@]12C | – | 3.16 µM (active) |
| c1ccc(C[C@@H](Nc2cccnc2)c2ccccc2)cc1 | -82.1% | – |
| COc1ccc(-n2c(=O)c(C)nc3cnc(Oc4cccc(Cl)c4)nc32)cc1 | -57.6% [at 57.1 µM] | – |
| Cn1c(=O)c2[nH]c(CCCCc3nc4c([nH]3)c(=O)n(C)c(=S)n4C)nc2n(C)c1=S | -84.6% | – |
| CO[C@@H]1/C=C\O[C@@]2(C)Oc3c(C)c(O)c4c(c3C2=O)C(=N[C@H]2CC[C@H](O)O[C@@H]2C)C=C(NC(=O)/C(C)=C\C(=O)[C@@H]2C[C@@H]2[C@@H](O)[C@H](C)[C@@H](O)[C@H](C)[C@H](OC(C)=O)[C@@H]1C)C4=O | -65.8% | – |
| COc1cc(Cl)c(CC(=O)c2c[nH]c3ccccc23)cc1OC | -93.9% | – |
| Cc1ccccc1N1CCN(S(=O)(=O)C[C@@]23CC[C@H](C[C@H]2NC(=O)[C@@H](N)CCS(C)(=O)=O)C3(C)C)CC1 | -88.4% [at 57.1 µM] | – |
| CN(C)c1ccc(-c2nc(Nc3ccncc3)c3ccccc3n2)cc1 | -87% [at 57.1 µM] | – |
| COc1ccc2c(c1)Cc1cc(N=[N+]([O-])c3ccc4c(c3)Cc3cc(OC)ccc3-4)ccc1-2 | -60.9% | – |
| Cc1cc(C(=O)CSC(=S)SC(C)(C)C)ccc1Cl | -37.9% | – |
| CCCCC[C@H](CC(=O)NO)C(=O)N[C@@H](C(=O)N1CCC[C@H]1CO)C(C)C | -57.7% [at 57.1 µM] | – |
| CN1CCc2ccccc2[C@@H]1Cc1ccccc1NC(=O)c1sc2ccccc2c1Cl | -88.3% | – |
| O=C1/C(=C/c2cccnc2)SC(=S)N1Cc1ccco1 | -60.2% | – |
| CCNc1ncc2nc(CCc3ccccc3)c(=O)n(-c3ccc(OC)cc3)c2n1 | -72.1% [at 57.1 µM] | – |
| O=C(O)c1ccccc1-c1ccccc1C(=O)Nc1ccc2c(c1)[nH]c(=O)c1ccccc12 | -57.3% | – |
| c1cc(CNCCN2CCNCC2)ccn1 | -63.2% | – |
| CCCCC(CC)COCCCN (stereo not given) | -50.2% [at 57.1 µM] | – |

Source: PubChem BioAssay (NCATS)
